# Source: the supplement of paper PMC8371130
# Structures can show the parent of a compound that is named as a salt.
# Tested on: HL-1
# Experiment: relative cell viability (CellTiter-Glo) vs DMSO control (% of DMSO control); higher = more viable cells
# Summary of the method: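 HL-1 mouse atrial cardiomyocytes were plated in 384-well plates at 1000 cells per well together with compounds at 40, 200, 1000 or 5000 nM in 0.01% DMSO. One day later, cells went to a hypoxic workstation (1% O2) for 48 h, then were reoxygenated for 24 h in a normal incubator, or stayed in normoxia for the same time. Cell viability was read by CellTiter-Glo luminescence and normalised to vehicle-treated control cells.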
# [1] = oxygen condition: hypoxia 48 h (1% O2) + reoxygenation 24 h, 40 nM
# [2] = oxygen condition: hypoxia 48 h (1% O2) + reoxygenation 24 h, 200 nM
# [3] = oxygen condition: hypoxia 48 h (1% O2) + reoxygenation 24 h, 1000 nM
# [4] = oxygen condition: hypoxia 48 h (1% O2) + reoxygenation 24 h, 5000 nM
# [5] = oxygen condition: normoxia 72 h, 40 nM
# [6] = oxygen condition: normoxia 72 h, 200 nM
# [7] = oxygen condition: normoxia 72 h, 1000 nM
# [8] = oxygen condition: normoxia 72 h, 5000 nM
Structure (SMILES),relative cell viability [1],relative cell viability [2],relative cell viability [3],relative cell viability [4],relative cell viability [5],relative cell viability [6],relative cell viability [7],relative cell viability [8]
c1cnc2cc3c(cc2n1)[C@@H]1CNC[C@H]3C1 [Varenicline tartrate],106,105,110,106,106,102,112,97.8
CCCCNc1ccc(C(=O)OCCN(C)C)cc1 [Tetracaine hydrochloride],97.8,104,107,106,103,106,111,108
CC(C)(C)c1ccc(C(O)CCCN2CCC(C(O)(c3ccccc3)c3ccccc3)CC2)cc1 (stereo not drawn) [Terfenadine],89,102,94.4,79.4,97.4,91.5,76.7,79.7
COc1cc([C@@H]2c3cc4c(cc3[C@@H](O[C@@H]3O[C@@H]5CO[C@@H](c6cccs6)O[C@H]5[C@H](O)[C@H]3O)[C@H]3COC(=O)[C@H]23)OCO4)cc(OC)c1O [Teniposide],96.6,102,98.2,115,105,104,102,118
Clc1ccc2c(c1)CCc1cccnc1C2=C1CCNCC1 [Desloratadine],92.5,109,102,97,105,97.5,104,103
CC1(C)[C@@H](OC(=O)CCC(=O)O)CC[C@]2(C)[C@H]3C(=O)C=C4[C@@H]5C[C@@](C)(C(=O)O)CC[C@]5(C)CC[C@@]4(C)[C@]3(C)CC[C@@H]12 [Carbenoxolone Sodium],94.3,103,100,108,93.6,102,102,107
COc1cc(C(C)=O)ccc1OCCCN1CCC(c2noc3cc(F)ccc23)CC1 [Iloperidone],108,104,107,107,99.6,109,119,109
C[C@H]1c2cccc(O)c2C(=O)C2=C(O)[C@]3(O)C(=O)C(C(N)=O)=C(O)[C@@H](N(C)C)[C@@H]3[C@@H](O)[C@@H]21 [Doxycycline HCl],102,104,105,107,105,106,95.6,92.9
COc1ccc2[nH]cc(CCNC(C)=O)c2c1 [Melatonin],113,105,113,114,108,114,109,119
C[C@H](CCC(=O)O)[C@H]1CC[C@H]2[C@@H]3[C@@H](O)C[C@@H]4C[C@H](O)CC[C@]4(C)[C@H]3CC[C@]12C [Ursodiol],103,106,118,106,99.7,105,119,108
CNC(=O)c1cc(Oc2ccc(NC(=O)Nc3ccc(Cl)c(C(F)(F)F)c3)cc2)ccn1 [Sorafenib],104,105,116,114,109,101,118,114
CCCC1O[C@@H]2C[C@H]3[C@@H]4CCC5=CC(=O)C=C[C@]5(C)[C@H]4[C@@H](O)C[C@]3(C)[C@]2(C(=O)CO)O1 (stereo partly drawn) [Budesonide],95.2,102,91.2,96.5,90.9,83.5,95.6,96.4
C#CCC(Cc1cnc2nc(N)nc(N)c2n1)c1ccc(C(=O)N[C@@H](CCC(=O)O)C(=O)O)cc1 (stereo partly drawn) [Pralatrexate],38.6,43,37.3,38.9,44.3,42.7,46.2,41.8
Cc1cc2c(cc1S(N)(=O)=O)S(=O)(=O)CCC2 [Meticrane],101,101,105,103,102,104,102,112
CNC(=O)c1ccccc1Sc1ccc2c(/C=C/c3ccccn3)n[nH]c2c1 [Axitinib],110,114,117,116,105,108,112,111
OCCOCCN1CCN(C(c2ccccc2)c2ccc(Cl)cc2)CC1 (stereo not drawn) [Hydroxyzine 2HCl],104,107,109,114,102,107,105,109
Cc1ccc(C(=O)Nc2ccc(CN3CCN(C)CC3)c(C(F)(F)F)c2)cc1C#Cc1cnc2cccnn12 [Ponatinib],105,108,113,107,103,103,105,106
Cc1ccc(N(CC2=NCCN2)c2cccc(O)c2)cc1 [Phentolamine mesilate],96.2,94.7,107,106,102,104,108,115
COC(=O)C1=C(C)NC(C)=C(C(=O)OC)C1c1ccccc1[N+](=O)[O-] [Nifedipine],96.4,77.6,85.4,63.7,105,80.7,75.6,59
C=C1/C(=C\C=C2/CCC[C@]3(C)[C@@H]([C@H](C)/C=C/[C@H](C)C(C)C)CC[C@@H]23)C[C@@H](O)C[C@@H]1O [Doxercalciferol],89.5,88,93.7,88.7,106,99,103,52.4
CC1CCc2c(N3CCC(O)CC3)c(F)cc3c(=O)c(C(=O)O)cn1c23 (stereo not drawn) [Nadifloxacin],103,104,102,110,104,103,100,107

Structure (SMILES),relative cell viability [1],relative cell viability [2],relative cell viability [3],relative cell viability [4],relative cell viability [5],relative cell viability [6],relative cell viability [7],relative cell viability [8]
CCCCc1ncc(/C=C(\Cc2cccs2)C(=O)O)n1Cc1ccc(C(=O)O)cc1 [Eprosartan Mesylate],96.2,101,103,104,107,102,102,105
O=C(Nc1ccccc1)OCC(CN1CCCCC1)OC(=O)Nc1ccccc1 (stereo not drawn) [Diperodon HCl],103,101,104,98.6,87.5,107,103,109
CCCN(CCC)S(=O)(=O)c1ccc(C(=O)O)cc1 [Probenecid],103,109,108,110,101,104,109,115
CCc1c2c(nc3ccc(OC(=O)N4CCC(N5CCCCC5)CC4)cc13)-c1cc3c(c(=O)n1C2)COC(=O)[C@]3(O)CC [Irinotecan],99.9,90.1,51.8,28.7,95.2,83.4,64.9,22.8
CC[C@H](C)C(=O)O[C@H]1CCC=C2C=C[C@H](C)[C@H](CC[C@@H]3C[C@@H](O)CC(=O)O3)[C@H]21 [Mevastatin],112,101,99.3,113,101,105,106,119
CN1CCC(OC(c2ccccc2)c2ccccc2)CC1 [Diphenylpyraline HCl],102,96.9,99.3,110,96.9,103,102,100
CNC(=O)c1ccc(N2C(=S)N(c3ccc(C#N)c(C(F)(F)F)c3)C(=O)C2(C)C)cc1F,99.6,103,51.5,106,99.6,102,106,109
NS(=O)(=O)c1cc2c(cc1Cl)N=CNS2(=O)=O [Chlorothiazide],117,112,113,111,109,104,103,110
CC(=O)O[C@H]1C[C@@H]2CC[C@@H]3[C@H](CC[C@@]4(C)[C@H]3C[C@H]([N+]3(C)CCCCC3)[C@@H]4OC(C)=O)[C@@]2(C)C[C@@H]1N1CCCCC1 [Vecuronium Bromide],112,118,114,119,112,115,122,124
COc1cc([C@@H]2c3cc4c(cc3[C@@H](O[C@@H]3O[C@@H]5CO[C@@H](C)O[C@H]5[C@H](O)[C@H]3O)[C@H]3COC(=O)[C@H]23)OCO4)cc(OC)c1O [Etoposide],85.7,67.1,46.6,19.1,91.3,60.8,40,13.9
CCOC(=O)c1c(C)n(C)c2ccc(O)cc12 [Mecarbinate],102,102,101,113,101,99.4,106,110
NCCC(O)(P(=O)(O)O)P(=O)(O)O [Pamidronate Disodium],98.6,106,107,76.5,107,99.9,108,105
CC(C)NCC(O)COc1cccc2ccccc12 (stereo not drawn) [Propranolol HCl],99.8,109,103,109,107,100,92.5,106
NC(CO)C(=O)NNCc1ccc(O)c(O)c1O (stereo not drawn) [Benserazide],107,101,111,110,97.3,104,102,107
CCN(CC)CCOC(=O)C(c1ccccc1)c1ccccc1 [Adiphenine HCl],99.1,94.2,102,108,101,97.4,101,110
Nc1ccc(C(=O)O)c(O)c1 [Aminosalicylate sodium],95.2,102,102,108,105,105,114,108
CC(COc1ccccc1)N(CCCl)Cc1ccccc1 (stereo not drawn) [Phenoxybenzamine HCl],101,97.6,93.1,95.4,101,101,91.5,107
CN(C)CCCN1c2ccccc2Sc2ccc(Cl)cc21 [Chlorpromazine],104,103,106,107,97.1,100,106,117
COc1cc2nccc(Oc3ccc(NC(=O)C4(C(=O)Nc5ccc(F)cc5)CC4)cc3)c2cc1OC,109,112,111,115,112,110,107,120
CN1CCCC(n2nc(Cc3ccc(Cl)cc3)c3ccccc3c2=O)CC1 (stereo not drawn) [Azelastine hydrochloride],96.2,98.2,101,85.4,97.9,102,96.4,84.2
